Measurements as given in PubChem BioAssay (NCI).
About 83,000 compounds went through this panel and 20% of them were active in at least one assay; those are over-represented in the sample as a whole.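 How to read the values: 0–100, growth inhibition (40 = 60% inhibited); 0, no net growth; -100 to 0, cell death (-40 = 40% of starting cells died; -100 = all dead).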 Calls of active or inactive are those of the source. How the source made its calls: active means growth percent below 10; inactive means the rest.

The compounds below were run on SN12C renal (assay: NCI-60 one-dose screen, 48 h (100 = growth as untreated, 0 = no growth, -100 = all killed)). Details: 10 µM unless noted.
For Fc1ccc(-c2cc3nc(C(Cl)Cl)nc(-c4ccccc4)n3n2)cc1, the growth was 52% (inactive).
With O=C(c1ccc(Cl)cc1)C1[C@H](c2ccc(Cl)cc2)[C@@H](c2ccccc2)NC12C(=O)Nc1ccc(Br)cc12 (stereo partly specified) the growth was -48.8% (active).
For COc1ccccc1C(=O)CSc1nc(Nc2ccc(S(N)(=O)=O)cc2)c2ccccc2n1, the growth was 81.1% (inactive).
CC(C)(C)Nc1nc2c(OCCc3ccccc3)cccn2c1-c1ccccc1Cl was tested, and the growth was 0.779% (active).
For CNC(=O)c1cc(-c2ccc(NC(=O)Nc3ccc(N4CCOCC4)c(C(F)(F)F)c3)cc2)nc2cccnc12, the growth was 41.6% (inactive).
In the case of CS(=O)(=O)c1ccc(-n2cc(/C=C/C(=O)c3ccc(NC(=O)CO[N+](=O)[O-])cc3)c(-c3ccc(Cl)cc3)n2)cc1, the growth is reported as 88% (inactive).
In the case of Cc1[nH]nc2ncc(C#Cc3cncc(C(=O)Nc4ccc(CN5CCN(C)CC5)c(C(F)(F)F)c4)c3)cc12, the growth is reported as 7.71% (active).
In the case of CCN1C(=S)N(CC)C2C1N=C(SC)N2/N=C/C=C/c1ccccc1[N+](=O)[O-] (stereo unspecified), the growth is reported as 91.8% (inactive).
For C/C(=C(/c1ccc(Cl)cc1)c1ccc(OCCN)cc1)c1ccc(C)cc1, the growth was 95.7% (inactive).
O=[N+]([O-])c1ccc(O)c2ncccc12 was tested, and the growth was 42.1% (inactive).
In the case of Cc1cc(=O)oc2cc(OCCCOc3ccc(/C=C/C(=O)Nc4ccc(Cl)cc4)cc3)ccc12, the growth is reported as 84.4% (inactive).
In the case of Cc1ccc(-c2nc(C(Cl)Cl)nc3cc(-c4ccccc4)nn23)cc1, the growth is reported as 51.4% (inactive).
For Nc1cc(-c2c[nH]c3ccc(F)cc23)nc2cc(-c3c[nH]c4ccc(F)cc34)nn12, the growth was 99% (inactive).
In the case of COc1cccc(N2CCN(c3ncnc4c3[nH]c3ccc(F)cc34)C[C@@H]2C)c1, the growth is reported as -28.2% (active).
In the case of Cc1ccc(/C=C/c2nn3c(-c4ccco4)nnc3s2)cc1C, the growth is reported as 90.8% (inactive).
With CCN1C(=S)N(CC)C2C1NN=C1SC(c3ccccc3)=CC(=O)N12 (stereo unspecified) the growth was 110% (inactive).
With CC(C)NC(=O)c1cc(-c2ccc(NC(=O)Nc3ccc(N4CCOCC4)c(C(F)(F)F)c3)cc2)nc2cccnc12 the growth was 69% (inactive).
In the case of Cn1cc(-c2cc(N)n3nc(-c4cn(C)c5ccc(Cl)cc45)cc3n2)c2cc(Cl)ccc21, the growth is reported as 85% (inactive).
In the case of NS(=O)(=O)c1cccc(Nc2nc(SCC(=O)c3ccc(Cl)cc3)nc3ccccc23)c1, the growth is reported as 63.4% (inactive).
For Cc1sc2c(c1C)c(=O)nc1c(-c3nc(-c4ccc(F)cc4)no3)n[nH]n12, the growth was 98.2% (inactive).
For CN1C(=O)N(c2ccccc2)C2N=C(N/N=C/c3ccccc3)SC21 (stereo unspecified), the growth was 38.5% (inactive).
With O=C1C2=C(C(=O)c3c(O)cccc31)C(c1ccco1)c1sc(=O)[nH]c1S2 (stereo unspecified) the growth was -73.6% (active).
N[C@@H](Cc1cn(-c2c3ccccc3nc3ccccc23)nn1)C(=O)O was tested, and the growth was 98.2% (inactive).
For Cc1sc2nc(NCc3ccccc3Cl)[nH]c(=O)c2c1C, the growth was 93.8% (inactive).
COc1ccccc1/C=C/C=N/NC1=NC2C(S1)N(C)C(=O)N2C (stereo unspecified) was tested, and the growth was 39.1% (inactive).
With CC(=O)Nc1cc(F)cc(-c2ccc3[nH]cc(-c4ccccc4)c3n2)c1 the growth was 32.7% (inactive).
For O=C(CSc1nc2sc3c(c2c(=O)n1-c1ccc(Cl)cc1)CCCC3)N/N=C/c1ccc(F)cc1, the growth was 97.1% (inactive).
With Cc1ccccc1NC(=O)/C=C/c1ccc(OCCOc2ccc3c(C)cc(=O)oc3c2)cc1 the growth was 91.5% (inactive).
CCN(CC)c1ccc(C=O)c(OCc2cn(CC(=O)Nc3ccc(Cl)cc3)nn2)c1 was tested, and the growth was 63.5% (inactive).
With CC(C)(C)OC(=O)N1C(=O)c2c(c3c4ccccc4[nH]c3c3ccc4ccccc4c23)C1=O the growth was 52.6% (inactive).
O=C(CSc1nc2sc3c(c2c(=O)n1-c1ccc(Cl)cc1)CCCC3)NNC(=O)Nc1cccc(C(F)(F)F)c1 was tested, and the growth was 14.6% (inactive).
With CC(=O)Oc1ccccc1C(=O)Nc1cc(C(C)C)ccc1C the growth was 8.31% (active).
With N#Cc1c(-c2ccc(Cl)cc2)nc(SCc2ccc(F)cc2)nc1N1CCNCC1 the growth was 52.2% (inactive).
COc1ccc(NC(=O)c2sc3nc(-c4cnccn4)cc(-c4cccs4)c3c2N)cc1 was tested, and the growth was 80.8% (inactive).
With CNC(=O)c1cc(-c2ccc(NC(=O)Nc3ccc(N4CCN(C)CC4)c(C(F)(F)F)c3)cc2)nc2cccnc12 the growth was -73.4% (active).
O=C(CSc1nccc(=O)[nH]1)Nc1ccc(-c2nc3ccccc3[nH]2)cc1 was tested, and the growth was 103% (inactive).
O=C1c2c(c3c4cccnc4[nH]c3c3ccc4ccccc4c23)C(=O)N1CCO was tested, and the growth was 84.4% (inactive).
In the case of CN1CCN(Cc2ccc(NC(=O)c3cncc(C#Cc4cnc5ccc(N6CCSCC6)nn45)c3)cc2C(F)(F)F)CC1, the growth is reported as -69.5% (active).

These compounds were tested on UO-31 renal in the same assay as above. Details: 10 µM unless noted.
With Fc1ccc(-c2cc3nc(C(Cl)Cl)nc(-c4ccccc4)n3n2)cc1 the growth was 3.9% (active).
O=C(c1ccc(Cl)cc1)C1[C@H](c2ccc(Cl)cc2)[C@@H](c2ccccc2)NC12C(=O)Nc1ccc(Br)cc12 (stereo partly specified) was tested, and the growth was 28.5% (inactive).
With COc1ccccc1C(=O)CSc1nc(Nc2ccc(S(N)(=O)=O)cc2)c2ccccc2n1 the growth was 90.6% (inactive).
In the case of CC(C)(C)Nc1nc2c(OCCc3ccccc3)cccn2c1-c1ccccc1Cl, the growth is reported as -14% (active).
In the case of CNC(=O)c1cc(-c2ccc(NC(=O)Nc3ccc(N4CCOCC4)c(C(F)(F)F)c3)cc2)nc2cccnc12, the growth is reported as 43.2% (inactive).
CS(=O)(=O)c1ccc(-n2cc(/C=C/C(=O)c3ccc(NC(=O)CO[N+](=O)[O-])cc3)c(-c3ccc(Cl)cc3)n2)cc1 was tested, and the growth was 115% (inactive).
For Cc1[nH]nc2ncc(C#Cc3cncc(C(=O)Nc4ccc(CN5CCN(C)CC5)c(C(F)(F)F)c4)c3)cc12, the growth was -6.87% (active).
In the case of CCN1C(=S)N(CC)C2C1N=C(SC)N2/N=C/C=C/c1ccccc1[N+](=O)[O-] (stereo unspecified), the growth is reported as 94.8% (inactive).
With C/C(=C(/c1ccc(Cl)cc1)c1ccc(OCCN)cc1)c1ccc(C)cc1 the growth was 83.2% (inactive).
In the case of O=[N+]([O-])c1ccc(O)c2ncccc12, the growth is reported as 31.4% (inactive).
With Cc1cc(=O)oc2cc(OCCCOc3ccc(/C=C/C(=O)Nc4ccc(Cl)cc4)cc3)ccc12 the growth was 61.5% (inactive).
In the case of Cc1ccc(-c2nc(C(Cl)Cl)nc3cc(-c4ccccc4)nn23)cc1, the growth is reported as 45.3% (inactive).
In the case of Nc1cc(-c2c[nH]c3ccc(F)cc23)nc2cc(-c3c[nH]c4ccc(F)cc34)nn12, the growth is reported as 75.8% (inactive).
In the case of COc1cccc(N2CCN(c3ncnc4c3[nH]c3ccc(F)cc34)C[C@@H]2C)c1, the growth is reported as -98.8% (active).
Cc1ccc(/C=C/c2nn3c(-c4ccco4)nnc3s2)cc1C was tested, and the growth was 80.8% (inactive).
For CCN1C(=S)N(CC)C2C1NN=C1SC(c3ccccc3)=CC(=O)N12 (stereo unspecified), the growth was 113% (inactive).
For CC(C)NC(=O)c1cc(-c2ccc(NC(=O)Nc3ccc(N4CCOCC4)c(C(F)(F)F)c3)cc2)nc2cccnc12, the growth was 48.2% (inactive).
In the case of Cn1cc(-c2cc(N)n3nc(-c4cn(C)c5ccc(Cl)cc45)cc3n2)c2cc(Cl)ccc21, the growth is reported as 100% (inactive).
In the case of NS(=O)(=O)c1cccc(Nc2nc(SCC(=O)c3ccc(Cl)cc3)nc3ccccc23)c1, the growth is reported as 84.2% (inactive).
With Cc1sc2c(c1C)c(=O)nc1c(-c3nc(-c4ccc(F)cc4)no3)n[nH]n12 the growth was 88.1% (inactive).
For CN1C(=O)N(c2ccccc2)C2N=C(N/N=C/c3ccccc3)SC21 (stereo unspecified), the growth was 47.4% (inactive).
O=C1C2=C(C(=O)c3c(O)cccc31)C(c1ccco1)c1sc(=O)[nH]c1S2 (stereo unspecified) was tested, and the growth was 25.1% (inactive).
N[C@@H](Cc1cn(-c2c3ccccc3nc3ccccc23)nn1)C(=O)O was tested, and the growth was 89.6% (inactive).
In the case of Cc1sc2nc(NCc3ccccc3Cl)[nH]c(=O)c2c1C, the growth is reported as 94.5% (inactive).
COc1ccccc1/C=C/C=N/NC1=NC2C(S1)N(C)C(=O)N2C (stereo unspecified) was tested, and the growth was 49% (inactive).
In the case of CC(=O)Nc1cc(F)cc(-c2ccc3[nH]cc(-c4ccccc4)c3n2)c1, the growth is reported as 10.1% (inactive).
For O=C(CSc1nc2sc3c(c2c(=O)n1-c1ccc(Cl)cc1)CCCC3)N/N=C/c1ccc(F)cc1, the growth was 83.2% (inactive).
With Cc1ccccc1NC(=O)/C=C/c1ccc(OCCOc2ccc3c(C)cc(=O)oc3c2)cc1 the growth was 99.6% (inactive).
With CCN(CC)c1ccc(C=O)c(OCc2cn(CC(=O)Nc3ccc(Cl)cc3)nn2)c1 the growth was -58.2% (active).
In the case of CC(C)(C)OC(=O)N1C(=O)c2c(c3c4ccccc4[nH]c3c3ccc4ccccc4c23)C1=O, the growth is reported as 40.4% (inactive).
O=C(CSc1nc2sc3c(c2c(=O)n1-c1ccc(Cl)cc1)CCCC3)NNC(=O)Nc1cccc(C(F)(F)F)c1 was tested, and the growth was 13.2% (inactive).
With CC(=O)Oc1ccccc1C(=O)Nc1cc(C(C)C)ccc1C the growth was -0.422% (active).
In the case of N#Cc1c(-c2ccc(Cl)cc2)nc(SCc2ccc(F)cc2)nc1N1CCNCC1, the growth is reported as 51.3% (inactive).
For COc1ccc(NC(=O)c2sc3nc(-c4cnccn4)cc(-c4cccs4)c3c2N)cc1, the growth was 52.3% (inactive).
In the case of CNC(=O)c1cc(-c2ccc(NC(=O)Nc3ccc(N4CCN(C)CC4)c(C(F)(F)F)c3)cc2)nc2cccnc12, the growth is reported as -81% (active).
With O=C(CSc1nccc(=O)[nH]1)Nc1ccc(-c2nc3ccccc3[nH]2)cc1 the growth was 108% (inactive).
For O=C1c2c(c3c4cccnc4[nH]c3c3ccc4ccccc4c23)C(=O)N1CCO, the growth was 56.1% (inactive).
In the case of CN1CCN(Cc2ccc(NC(=O)c3cncc(C#Cc4cnc5ccc(N6CCSCC6)nn45)c3)cc2C(F)(F)F)CC1, the growth is reported as -11.5% (active).
